In ChEMBL document CHEMBL3988442, “University of Dundee, Small-Polar-MMV Screening Library” (2021):
About 13,000 (27%) of roughly 48,000 compounds showed an effect of 50% or more. The list shows a part of the results.

The compounds below were run on Wolbachia pipientis (assay: Anti-Wolbachia Cell-Based Screen). Details: 5 µM.
Type: functional
Design: scale not given: in the data most compounds retested in dose-response had high values

Row | Structure (SMILES) | Percent Effect [%]
1 | CC1CCN(CCNC(=O)C2CCN(S(N)(=O)=O)CC2)CC1 | -8.736
2 | CC(=O)N1CCCC1c1nnc2n1CCCCC2 (configuration not stated) | 5.226
3 | Cc1cc(-c2cnc(N3CCN(C)CC3)nc2-c2ccc(C)s2)on1 | -10.07
4 | Cc1nc(C)n(CC2CN(CCCOc3ccccc3)CCO2)n1 (configuration not stated) | 117
5 | CSc1ccsc1C(=O)NCCNC(=O)C1CC1 | -5.162
6 | CN(Cc1nccs1)c1nccc(N2CCN[C@H]3CS(=O)(=O)C[C@H]32)n1 | -5.478
7 | N[C@@H]1c2ccccc2C2(CCN(C(=O)c3ccc(Cl)cn3)CC2)[C@H]1O | 2.711
8 | Cc1nc(NCc2cccnc2)c2c(n1)c(C)nn2C | -9.557
9 | Cc1[nH]ccc1C(=O)N1C[C@H]2CC[C@@H]1CN(S(=O)(=O)N(C)C)C2 | -3.55
10 | O=C(CC1CCCC1)NCCn1ccc(-c2ccncc2)n1 | -13.95
11 | O=S(=O)(NCCNc1cc(-n2cccc2)ncn1)c1cccs1 | 9.931
12 | Cc1ccccc1CN(C)C(=O)c1ccoc1 | -7.893
13 | COc1ncnc2c1CCN(Cc1cccc(C)n1)CC2 | 95.16
14 | Cc1cnc(C(=O)N2CCCC(n3ccnc3C)C2)cn1 (configuration not stated) | 4.379
15 | CC(C)c1nc(NC(=O)CCCn2cccc2)n(C)n1 | -8.102
16 | CN(C)C(=O)N1CCCn2nc(CNC(=O)CCc3cccs3)cc2C1 | 2.264
17 | O=C(Cc1cccs1)N1Cc2nc(CN3CCCC3)oc2C1 | 101.2
18 | Cc1noc(CCCC(=O)NCC(c2ccco2)N2CCCC2)n1 (configuration not stated) | 1.423
19 | Cc1cc(C)n(C2CCN(S(=O)(=O)N3CCC(C)CC3)CC2)n1 | 84.26

Row | Structure (SMILES) | Percent Effect [%]
20 | COC(=O)CCNC(=O)c1cccc(C(=O)N(C)c2ccccc2)c1 | 2.44
21 | Cn1cc(NC(=O)Nc2ccccn2)cc(Cl)c1=O | 10.33
22 | c1cc2n(n1)CC(CNCc1ccc(OC3CCCC3)nc1)CN2 (configuration not stated) | 90.58
23 | Cc1cc(C(=O)NS(C)(=O)=O)ccc1I | 1.042
24 | O=C(c1cccc(CNS(=O)(=O)c2ccc(F)cc2)c1)N1CCCC1 | 130.7
25 | Cc1cc(C)c(C)c(OCCCNC(=O)NC(C)c2nncn2C)c1 (configuration not stated) | 4.914
26 | CN1CCN(C[C@@H]2CN(C(=O)c3ccccc3C#N)C[C@@H]2CO)CC1 | 6.523
27 | CCc1ccc(CN2CCC(CNS(=O)(=O)C3CC3)C2)nc1 (configuration not stated) | -5.185
28 | O=C1CCc2cc(C(=O)NCc3ccc(-n4cncn4)nc3)ccc2N1 | -4.762
29 | CN(C)CCN1CC(C(=O)NCc2cccc(-n3cccn3)c2)CC1=O (configuration not stated) | 7.096
30 | CCC[C@H]1CN(S(=O)(=O)c2cc(C)ccc2C)C[C@@H]1N | -30.29
31 | CCN1CC2(CC1=O)CN(Cc1cnn(C)c1)CCN(C(=O)C(C)C)C2.O=C(O)C(F)(F)F (configuration not stated) | -2.77
32 | Cc1cc(C(O)CCNC(=O)COc2ccccc2F)c(C)o1 (configuration not stated) | 1.741
33 | Cc1ccccc1NC(=O)NCCn1nc(C(F)(F)F)n(C)c1=O | 4.371
34 | COCCOc1cc(C(=O)N2CC(C)c3ccccc32)ccn1 (configuration not stated) | -1.249
35 | CC(C)CC(=O)N1CC[C@@H]2[C@H](CC1)N(Cc1cccnc1)CCS2(=O)=O.O=C(O)C(F)(F)F.O=C(O)C(F)(F)F | 108.2
36 | CS(=O)(=O)N1C[C@H]2CCC[C@@]2(COCC2CCOCC2)C1 | -10.38
37 | Cc1ccc(CC(NC(=O)CN(C)C2CC2)c2ccccn2)cc1 (configuration not stated) | -26.42
38 | Cc1ccc(-c2noc([C@H](N)CC(C)C)n2)nn1 | 0.7851

Row | Structure (SMILES) | Percent Effect [%]
39 | Cc1nc2c(c(N(C)C)n1)CCN(C(=O)CN1CCC(O)CC1)C2 | -29.43
40 | Cc1ccc(C(=O)N2CC(C)(C)[C@@](C)(O)C2)cc1N1CCNC1=O | -5.477
41 | CN(C)c1ccnc(-c2ccnc3c2ccn3C)n1 | -3.285
42 | Cc1noc(-c2ccc(N(C)Cc3ccncc3C)nc2)n1 | -8.712
43 | CSCC(C)N(C)C(=O)c1nn(-c2ccc(F)cc2C)cc1O (configuration not stated) | 188.7
44 | Cc1nc(-c2ccccc2)n(CC(=O)NC(C2CC2)C2CC2)n1 | -13.82
45 | CC(C)NC(=O)[C@H]1C[C@@H]2[C@@H](C1)OCCN2Cc1ccsc1.O=C(O)C(F)(F)F | 9.511
46 | Cc1cn2c(n1)CCC(NC(=O)c1cncnc1C)C2 (configuration not stated) | 122.4
47 | CCC(CC)NC(=O)Cn1cc(C(N)=O)c(-c2ccccc2)n1 | -10.51
48 | COc1cc(C)ccc1OCC(=O)Nc1ccnc(OCCN(C)C)c1 | 10.45
49 | Cc1cc(-c2cnc(NC3CCCC3)nc2-c2ccoc2)on1 | 77.66
50 | Cl.c1cc(NCc2ccncc2)nc(C2CCCNC2)c1 (configuration not stated) | 93.58
51 | Cc1ccc(C#N)c(N2CCCC(c3nccn3Cc3cscn3)C2)n1 (configuration not stated) | 8.413
52 | Fc1ccc(OCc2nnc([C@H]3CCN(Cc4ccccn4)C3)o2)cc1 | 11.6
53 | CC(C)NC(=O)[C@@H]1CN(C)C[C@]12COc1ccc(F)cc1C2=O | 126.3
54 | C1CCC(c2nc3c(c(N4CCN5CCCC5C4)n2)CCNCC3)C1 (configuration not stated) | -7.963
55 | O=C(c1cc2ccccc2s1)N1CCC(C(=O)O)(n2cccn2)CC1 | -13.71
56 | CCc1nccc(CN2CCC(CNC(=O)c3occc3C)C2)n1 (configuration not stated) | -2.673
57 | CCC(C)(NC(=O)CCN1CCOC1=O)C(=O)OC (configuration not stated) | -2.045
